In PubChem BioAssay AID1159580 (chemical genetic matrix, 2015):
Where “and” joins values, the source holds several entries; their conditions need not be identical. Equal values may be shown once. Among all 5,500 compounds or so, about 2,000 (36%) were called active. Roughly 18% stayed inconclusive and do not appear here. Cut-off read from the data, not from the text of the source: active = normalized growth mostly below about 0.91 (no sharp cut-off); inconclusive = no clear call, values can overlap the other calls; inactive = mostly above about 0.92. This is one part of the list.

Experiment: chemical genetic growth profiling, strain panel (AID 1159580);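 note: tested at 20 µM; growth read once vehicle control cultures reached saturation at 30 °C; 1 = growth at the plate median or of vehicle wells; lower values mean less growth of the strain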
Details: growth OD

Measured: normalized growth

C[N+](C)(C)CCOC(N)=O
inactive: S. cerevisiae deletion strains, locus YKL068W, stronger effect = lower value 0.981 | S. cerevisiae deletion strains, locus YKL085W, strain MDH1 (second series), stronger effect = lower value 0.969 | S. cerevisiae deletion strains, locus YKL085W, strain MDH1, stronger effect = lower value 0.969 | S. cerevisiae deletion strains, locus YKL160W, strain elf1, stronger effect = lower value 1.02 | S. cerevisiae deletion strains, locus YKL190W, strain CNB1, stronger effect = lower value 1 | S. cerevisiae deletion strains, locus YKR001C, strain vps1, stronger effect = lower value 0.991 | S. cerevisiae deletion strains, locus YKR026C, strain gcn3, stronger effect = lower value 0.988 | S. cerevisiae deletion strains, locus YKR091W, strain srl3, stronger effect = lower value 1 | S. cerevisiae deletion strains, locus YLL001W, strain dnm1, stronger effect = lower value 0.998 | S. cerevisiae deletion strains, locus YLL026W, stronger effect = lower value 1 | S. cerevisiae deletion strains, locus YLL041C, strain sdh2, stronger effect = lower value 1.01 | S. cerevisiae deletion strains, locus YLR027C, strain aat2, stronger effect = lower value 1.01 | S. cerevisiae deletion strains, locus YLR039C, strain RIC1, stronger effect = lower value 0.993 | S. cerevisiae deletion strains, locus YLR058C, strain SHM2, stronger effect = lower value 1 | S. cerevisiae deletion strains, locus YLR102C, strain apc9, stronger effect = lower value 0.986 | S. cerevisiae deletion strains, locus YLR113W, strain HOG1, stronger effect = lower value 0.959 | S. cerevisiae deletion strains, locus YLR221C, strain rsa3, stronger effect = lower value 1.01 | S. cerevisiae deletion strains, locus YLR258W, strain gsy2, stronger effect = lower value 1.02 | S. cerevisiae deletion strains, locus YLR262C, strain YPT6 (second series), stronger effect = lower value 1.02 | S. cerevisiae deletion strains, locus YLR262C, strain YPT6, stronger effect = lower value 0.991 | S. cerevisiae deletion strains, locus YLR268W, strain sec22, stronger effect = lower value 0.978 | S. cerevisiae deletion strains, locus YLR320W, strain mms22, stronger effect = lower value 1.03 | S. cerevisiae deletion strains, locus YLR330W, strain CHS5, stronger effect = lower value 1 | S. cerevisiae deletion strains, locus YLR342W, strain FKS1 (second series), stronger effect = lower value 1.12 | S. cerevisiae deletion strains, locus YLR342W, strain FKS1, stronger effect = lower value 1.01 | S. cerevisiae deletion strains, locus YLR357W, strain rsc2, stronger effect = lower value 1 | S. cerevisiae deletion strains, locus YLR370C, strain arc18, stronger effect = lower value 1.01 | S. cerevisiae deletion strains, locus YLR371W, strain rom2, stronger effect = lower value 0.97 | S. cerevisiae deletion strains, locus YLR384C, strain iki3, stronger effect = lower value 1.04 | S. cerevisiae deletion strains, locus YLR418C, strain cdc73, stronger effect = lower value 0.983 | S. cerevisiae deletion strains, locus YML016C, strain PPZ1, stronger effect = lower value 1.02 | S. cerevisiae deletion strains, locus YML032C, strain rad52, stronger effect = lower value 0.993 | S. cerevisiae deletion strains, locus YML120C, strain ndi1, stronger effect = lower value 1.02 | S. cerevisiae deletion strains, locus YML124C, strain tub3, stronger effect = lower value 0.974 | S. cerevisiae deletion strains, locus YMR058W, strain fet3, stronger effect = lower value 1.02 | S. cerevisiae deletion strains, locus YMR078C, strain ctf18, stronger effect = lower value 0.956 | S. cerevisiae deletion strains, locus YMR125W, strain sto1, stronger effect = lower value 1.03 | S. cerevisiae deletion strains, locus YMR129W, stronger effect = lower value 1.02 | S. cerevisiae deletion strains, locus YMR205C, strain PFK2, stronger effect = lower value 1.02 | S. cerevisiae deletion strains, locus YMR223W, strain ubp8, stronger effect = lower value 0.975 | S. cerevisiae deletion strains, locus YMR231W, strain pep5, stronger effect = lower value 1.02 | S. cerevisiae deletion strains, locus YMR263W, strain SAP30, stronger effect = lower value 1 and 0.986 | S. cerevisiae deletion strains, locus YMR307W, strain GAS1, stronger effect = lower value 1.16 | S. cerevisiae deletion strains, locus YNL067W, strain RPL9B, stronger effect = lower value 0.961 | S. cerevisiae deletion strains, locus YNL071W, strain lat1, stronger effect = lower value 1.01 | S. cerevisiae deletion strains, locus YNL128W, strain TEP1, stronger effect = lower value 0.971 | S. cerevisiae deletion strains, locus YNL153C, strain GIM3, stronger effect = lower value 0.963 | S. cerevisiae deletion strains, locus YNL175C, strain NOP13, stronger effect = lower value 0.973 | S. cerevisiae deletion strains, locus YNL183C, strain NPR1, stronger effect = lower value 0.938 | S. cerevisiae deletion strains, locus YNL197C, strain WHI3, stronger effect = lower value 0.991 | S. cerevisiae deletion strains, locus YNL209W, strain ssb2, stronger effect = lower value 1.01 | S. cerevisiae deletion strains, locus YNL224C, strain SQS1, stronger effect = lower value 0.991 | S. cerevisiae deletion strains, locus YNL233W, strain BNI4, stronger effect = lower value 0.99 | S. cerevisiae deletion strains, locus YNL248C, strain rpa49, stronger effect = lower value 1.03 | S. cerevisiae deletion strains, locus YNL250W, strain rad50, stronger effect = lower value 0.969 | S. cerevisiae deletion strains, locus YNL271C, strain bni1, stronger effect = lower value 0.979 | S. cerevisiae deletion strains, locus YNL298W, strain CLA4, stronger effect = lower value 0.977 | S. cerevisiae deletion strains, locus YNL307C, strain MCK1, stronger effect = lower value 0.982 | S. cerevisiae deletion strains, locus YNL322C, strain KRE1 (second series), stronger effect = lower value 1.02 | S. cerevisiae deletion strains, locus YNL322C, strain KRE1, stronger effect = lower value 0.989 | S. cerevisiae deletion strains, locus YNR049C, strain mso1, stronger effect = lower value 1.02 | S. cerevisiae deletion strains, locus YNR052C, strain pop2, stronger effect = lower value 0.97 | S. cerevisiae deletion strains, locus YOL012C, strain htz1 0.907 | S. cerevisiae deletion strains, locus YOL147C, strain pex11, stronger effect = lower value 0.978 | S. cerevisiae deletion strains, locus YOR001W, strain rrp6, stronger effect = lower value 1.03 | S. cerevisiae deletion strains, locus YOR061W, strain CKA2, stronger effect = lower value 1 | S. cerevisiae deletion strains, locus YOR069W, strain VPS5, stronger effect = lower value 1 | S. cerevisiae deletion strains, locus YOR070C, strain gyp1, stronger effect = lower value 1.01 | S. cerevisiae deletion strains, locus YOR080W, strain dia2, stronger effect = lower value 1.03 | S. cerevisiae deletion strains, locus YOR083W, strain WHI5 (second series), stronger effect = lower value 1.01 | S. cerevisiae deletion strains, locus YOR083W, strain WHI5, stronger effect = lower value 1.03 | S. cerevisiae deletion strains, locus YOR106W, strain vam3, stronger effect = lower value 1.01 | S. cerevisiae deletion strains, locus YOR136W, strain idh2, stronger effect = lower value 0.976 | S. cerevisiae deletion strains, locus YOR144C, strain elg1, stronger effect = lower value 0.982 | S. cerevisiae deletion strains, locus YOR184W, strain ser1, stronger effect = lower value 0.973 | S. cerevisiae deletion strains, locus YOR231W, strain MKK1, stronger effect = lower value 1 | S. cerevisiae deletion strains, locus YOR265W, strain rbl2, stronger effect = lower value 1.01 | S. cerevisiae deletion strains, locus YOR270C, strain vph1, stronger effect = lower value 1.05 | S. cerevisiae deletion strains, locus YOR290C, strain snf2, stronger effect = lower value 1.02 | S. cerevisiae deletion strains, locus YOR316C, strain cot1, stronger effect = lower value 0.976 | S. cerevisiae deletion strains, locus YPL051W, strain arl3, stronger effect = lower value 1.02 | S. cerevisiae deletion strains, locus YPL055C, strain LGE1, stronger effect = lower value 0.997 and 0.999 | S. cerevisiae deletion strains, locus YPL078C, strain atp4, stronger effect = lower value 1.01 | S. cerevisiae deletion strains, locus YPL106C, strain sse1, stronger effect = lower value 1.04 | S. cerevisiae deletion strains, locus YPL240C, strain hsp82, stronger effect = lower value 1.02 | S. cerevisiae deletion strains, locus YPL241C, strain CIN2, stronger effect = lower value 1.01 | S. cerevisiae deletion strains, locus YPL256C, strain CLN2, stronger effect = lower value 0.993 | S. cerevisiae deletion strains, locus YPR119W, strain clb2, stronger effect = lower value 0.973 | S. cerevisiae deletion strains, locus YPR141C, strain kar3, stronger effect = lower value 0.973 | S. cerevisiae deletion strains, locus YPR163C, strain tif3, stronger effect = lower value 0.985 | S. cerevisiae deletion strains, locus YPR167C, strain met16, stronger effect = lower value 0.975 | S. cerevisiae deletion strains, strain wtn01, stronger effect = lower value 1.01 | S. cerevisiae strains, strain wild type, stronger effect = lower value 1.01
